PubChem BioAssay AID1159580 (chemical genetic matrix, 2015)
In all, about 5,500 compounds went through this assay and about 2,000 (36%) were called active. About 18% were inconclusive and are not listed. Rule as the data show it: active = normalized growth mostly below about 0.91 (no sharp cut-off); inconclusive = no clear call, values can overlap the other calls; inactive = mostly above about 0.92. The list shows a part of the results.

Assay: chemical genetic growth profiling, strain panel (AID 1159580);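 also: tested at 20 µM; growth read once vehicle control cultures reached saturation at 30 °C; 1 = growth at the plate median or of vehicle wells; lower values mean less growth of the strain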
Conditions: S. cerevisiae deletion strains, growth OD

Measured: normalized growth

FC(F)(F)c1cccc(N2CCNCC2)c1
inactive: locus YAL013W, strain DEP1, active compounds read low 1 | locus YAL021C, strain ccr4, active compounds read low 0.992 | locus YAL026C, strain drs2, active compounds read low 1 | locus YAL030W, strain snc1, active compounds read low 0.99 | locus YBL061C, strain skt5, active compounds read low 0.992 | locus YBR009C, strain hhf1, active compounds read low 0.978 | locus YBR021W, strain FUR4, active compounds read low 0.991 | locus YBR023C, strain chs3, active compounds read low 0.996 | locus YBR171W, strain sec66, active compounds read low 1.01 | locus YBR229C, strain ROT2, active compounds read low 1.01 | locus YBR231C, strain swc5, active compounds read low 0.99 | locus YBR279W, strain paf1, active compounds read low 1 | locus YCL011C, strain gbp2, active compounds read low 0.999 | locus YCL016C, strain dcc1, active compounds read low 0.991 | locus YCL029C, strain bik1, active compounds read low 0.996 | locus YCL061C, strain MRC1, active compounds read low 1 | locus YCL069W, strain vba3, active compounds read low 1 | locus YCR088W, strain abp1, active compounds read low 1.01 | locus YDL005C, strain med2, active compounds read low 1 | locus YDL035C, strain GPR1, active compounds read low 1 | locus YDL040C, strain nat1, active compounds read low 0.988 | locus YDL074C, strain BRE1, active compounds read low 0.994 | locus YDL101C, strain DUN1, active compounds read low 1 | locus YDL134C, strain PPH21, active compounds read low 1.01 | locus YDL185W, strain tfp1, active compounds read low 0.994 | locus YDL192W, strain arf1, active compounds read low 0.995 | locus YDR001C, strain nth1, active compounds read low 1.01 | locus YDR069C, strain doa4, active compounds read low 0.973 | locus YDR101C, strain arx1, active compounds read low 0.994 | locus YDR137W, strain rgp1, active compounds read low 1 | locus YDR159W, strain sac3, active compounds read low 0.956 | locus YDR162C, strain NBP2, active compounds read low 1.01 | locus YDR195W, strain ref2 0.928 | locus YDR297W, strain sur2, active compounds read low 1 | locus YDR318W, strain mcm21, active compounds read low 0.989 | locus YDR334W, strain swr1, active compounds read low 1.01 | locus YDR335W, strain msn5, active compounds read low 0.993 | locus YDR388W, active compounds read low 0.977 | locus YDR392W, strain spt3, active compounds read low 0.89 | locus YDR502C, strain sam2, active compounds read low 0.98 | locus YEL003W, strain gim4, active compounds read low 1.01 | locus YEL037C, strain rad23, active compounds read low 1 | locus YEL061C, strain CIN8 (second series), active compounds read low 1.01 | locus YEL061C, strain CIN8, active compounds read low 1.01 | locus YER015W, strain faa2, active compounds read low 0.994 | locus YER016W, strain bim1, active compounds read low 0.995 | locus YER110C, active compounds read low 0.976 | locus YER111C, strain swi4, active compounds read low 0.999 | locus YER155C, strain BEM2 (second series), active compounds read low 0.93 | locus YER155C, strain BEM2, active compounds read low 1.01 | locus YER167W, strain BCK2, active compounds read low 1 | locus YFR010W, strain ubp6, active compounds read low 1.03 | locus YGL078C, strain dbp3, active compounds read low 0.973 | locus YGL086W, strain mad1, active compounds read low 0.983 | locus YGL167C, strain pmr1, active compounds read low 0.981 | locus YGL173C, strain kem1, active compounds read low 1.01 | locus YGL227W, strain vid30, active compounds read low 1 | locus YGL240W, strain doc1, active compounds read low 0.962 | locus YGL248W, strain PDE1, active compounds read low 1.01 | locus YGL253W, strain hxk2, active compounds read low 1.02 | locus YGR135W, strain pre9, active compounds read low 0.953 | locus YGR229C, strain SMI1, active compounds read low 0.987 | locus YGR252W, strain gcn5, active compounds read low 0.932 | locus YHR013C, strain ard1, active compounds read low 0.961 | locus YHR027C, strain rpn1, active compounds read low 0.994 | locus YHR030C, strain SLT2, active compounds read low 1.01 | locus YHR079C, strain IRE1 (second series), active compounds read low 0.998 | locus YHR094C, strain hxt1, active compounds read low 0.992 | locus YHR129C, strain ARP1, active compounds read low 1.01 | locus YHR142W, strain chs7, active compounds read low 1.02 | locus YHR200W, strain rpn10, active compounds read low 0.987 | locus YIL066C, strain RNR3, active compounds read low 1.02 | locus YIL073C, strain SPO22, active compounds read low 1.08 | locus YIL125W, strain kgd1, active compounds read low 0.974 | locus YIR030C, strain dcg1, active compounds read low 1 | locus YJL092W, strain hpr5, active compounds read low 1.01 | locus YJL095W, strain BCK1 (second series), active compounds read low 0.995 | locus YJL095W, strain BCK1, active compounds read low 1.02 | locus YJL115W, strain asf1, active compounds read low 0.998 | locus YJL129C, strain trk1, active compounds read low 1.03 | locus YJL134W, strain LCB3, active compounds read low 1 | locus YJL154C, strain vps35, active compounds read low 1 | locus YJL164C, strain tpk1, active compounds read low 0.993 | locus YJL166W, strain qcr8, active compounds read low 0.987 | locus YJL168C, strain set2, active compounds read low 0.987 | locus YJL187C, strain SWE1 (second series), active compounds read low 1.01
